Bioassay records: PubChem BioAssay, National Center for Advancing Translational Sciences (NCATS)
An excerpt weighted towards active compounds, which were near 12% of everything screened.
SARS PLpro yeast – inhibitors of SARS-CoV papain-like protease in yeast. Potency, µM (series often up to 32.9 µM), for inactives: at the top dose activity, positive = growth rescue, actives largely listed as activators. S. cerevisiae expressing SARS-CoV PLpro, growth rescue. 330,000 compounds, 0.19% hits. AID 485353; calls by dose curve; further: 0% is about no effect; nearly all actives have a fitted effect of over 55% in size
Pf growth 96h – inhibits malaria parasite growth, 96 h | Potency, µM (titrated, usually from 28.7 µM), for the others: top-dose activity change, negative = inhibition, actives largely listed as inhibitors | P. falciparum luciferase reporter growth, 96 h | AID 504834 | 320,000 compounds, 6.9% hits; further: on the % scale 0 is the no-effect control and ±100 the full control effect
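Readout is luminescence from an integrated firefly luciferase in P. falciparum. Red cells, 2% hematocrit and 0.05% parasitemia final, were cultured with compound through two parasite generations (96 hours) at 37 C, 5% CO2.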
Sm TGR inh – blocks Schistosoma mansoni thioredoxin glutathione reductase; purified TGR, DTNB reduction, TNB absorbance 405 nm; Potency, µM (doses to about 114 µM), inactives show at the top dose activity change, negative = inhibition, usual class: inhibitors; 360,000 compounds, 3% hits; AID 485364; further: on the % scale 0 is the no-effect control and ±100 the full control effect; nearly all actives have a fitted effect of over 60% in size
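TGR 20 nM + NADPH 100 uM (dispensed conc.), cpd preinc 15 min RT; start with NADPH (500 uM addition) then DTNB (15 mM addition). Kinetic TNB absorbance, 405 nm filter. Four-parameter Hill fit across titration.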
Pf growth 48h – P. falciparum growth inhibition at 48 hours (one generation). AID 504832. Potency, µM (doses to about 28.7 µM), inactives show top-dose activity change, negative = inhibition, actives largely listed as inhibitors. P. falciparum luciferase growth in erythrocytes, 48 h. 310,000 compounds, 5.9% hits; further: on the % scale 0 is the no-effect control and ±100 the full control effect
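In quantitative HTS format, infected erythrocytes bearing luciferase-reporter parasites were treated for a single generation at 37 C. Luminescence after adding detection reagent served as the growth measure.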
Active calls of the source: *; [ ] = dose if it differs, or a comment. Unless noted, the call rests on the fitted dose curve; in most records, active means well fitted curve in the direction sought with a large enough effect; inconclusive means small, poorly fitted or top-dose-only effect, or another doubt; inactive means no such curve, though single readings can be large; an effect the other way counts as inactive or inconclusive. Potency means the concentration at half of the fitted maximal effect.

Results for COc1cc2c(c(OC)c1OC)-c1ccc(NC(=O)c3ccccc3)c(=O)cc1[C@@H](NC(C)=O)CC2 ?
SARS PLpro yeast: -4%; Pf growth 96h: inconclusive; Sm TGR inh: -13%; Pf growth 48h: 9.3µM*

How did Cc1ccc(S(=O)(=O)N2CCN(C(=S)NCCc3ccccc3)CC2)cc1 do in these assays?
SARS PLpro yeast: 4%; Pf growth 96h: 7.4µM*; Sm TGR inh: -8%; Pf growth 48h: inconclusive

What do the screens show for `CCc1ccccc1NC(=O)C1CCN(C(=O)N2CCOc3ccccc32)CC1`?
SARS PLpro yeast: -8%; Pf growth 96h: inconclusive; Sm TGR inh: 0%; Pf growth 48h: -11%

How did Cc1cc(Cl)ccc1OCC(=O)Nc1ccc2oc(=O)ccc2c1 do in these assays?
SARS PLpro yeast: 0%; Pf growth 96h: 12µM*; Sm TGR inh: 1%; Pf growth 48h: -8%

How did COc1ccc(C(=O)N/C(=C\c2ccco2)C(=O)NCc2ccco2)cc1 do in these assays?
SARS PLpro yeast: inconclusive; Pf growth 96h: -20%; Sm TGR inh: 45µM*; Pf growth 48h: -6%

Results for COC(=O)c1cc(C(=O)Nc2ccc(S(=O)(=O)NC(C)(C)C)cc2)cc([N+](=O)[O-])c1 ?
SARS PLpro yeast: 0%; Pf growth 96h: 2.6µM*; Sm TGR inh: -6%; Pf growth 48h: inconclusive

What do the screens show for `CCN(CC(=O)Nc1ccccc1C(F)(F)F)C(=O)Cc1sc(C)nc1-c1ccc(F)cc1`?
SARS PLpro yeast: 3%; Pf growth 96h: inconclusive; Sm TGR inh: -9%; Pf growth 48h: 15µM*

Results for CCN1CCN(C(=O)CN(C)S(=O)(=O)c2cc(C)ccc2OC)CC1 ?
SARS PLpro yeast: 0%; Pf growth 96h: 5%; Sm TGR inh: 2%[57.1 µM]; Pf growth 48h: 10%

What do the screens show for `Brc1ccccc1Cn1c(-c2cscn2)nc2ccccc21`?
SARS PLpro yeast: inconclusive; Pf growth 96h: 10µM*; Sm TGR inh: 2%

What do the screens show for `CCOc1ccc(/C=C/C(=O)NC2CCCCC2)cc1`?
SARS PLpro yeast: -1%; Pf growth 96h: inconclusive; Sm TGR inh: 3%; Pf growth 48h: 21%

What do the screens show for `O=C1NC(=O)N(c2ccccc2)C(=O)/C1=C\C=C\c1ccccc1`?
SARS PLpro yeast: 1%; Pf growth 96h: 23%; Sm TGR inh: 14µM*; Pf growth 48h: 3%

What do the screens show for `CC/C(=N\N1CCCCCC1)c1c(O)n(-c2ccccc2C)c(=O)[nH]c1=O`?
SARS PLpro yeast: 16%; Pf growth 96h: 4.7µM*; Sm TGR inh: -4%; Pf growth 48h: inconclusive

What do the screens show for `COc1ccc(-c2nc(CSCC(=O)N3CCC(C(N)=O)CC3)c(C)o2)cc1OC`?
SARS PLpro yeast: 0%; Pf growth 96h: 28%; Sm TGR inh: -30%; Pf growth 48h: 2%

What do the screens show for `O=S(=O)(c1ccc(NC(=S)Nc2ccc(OC(F)F)cc2)cc1)N1CCOCC1`?
SARS PLpro yeast: -14%; Pf growth 96h: -21%; Sm TGR inh: 45µM*; Pf growth 48h: 1%

How did CCOc1cc(CNCCCN2CCOCC2)cc(Br)c1OCC(=O)Nc1cccc(C(F)(F)F)c1 do in these assays?
SARS PLpro yeast: -5%; Pf growth 96h: 0.66µM*; Sm TGR inh: 4%; Pf growth 48h: 1.2µM*

How did O=C(O)c1cc(-c2ccco2)[nH]n1 do in these assays?
SARS PLpro yeast: 15%; Pf growth 96h: 8%; Sm TGR inh: 50µM*; Pf growth 48h: 20%

How did COc1ccc(C2CC(c3ccc(F)cc3)=NN2c2ccccc2)cc1OC (stereo unspecified) do in these assays?
SARS PLpro yeast: -7%; Pf growth 96h: inconclusive; Sm TGR inh: inconclusive; Pf growth 48h: inconclusive

Results for O=C(O)CCCn1ccc2cc(S(=O)(=O)N3CCCC3)ccc21 ?
SARS PLpro yeast: -2%; Pf growth 96h: 13µM*; Sm TGR inh: -5%; Pf growth 48h: 3%

What do the screens show for `Cc1ccc(S(=O)(=O)CC#CCOC(=O)c2ccc([N+](=O)[O-])cc2)cc1`?
SARS PLpro yeast: -14%; Pf growth 96h: inconclusive; Sm TGR inh: 0.63µM*; Pf growth 48h: 6%

How did Cc1ccc(NNC(=O)c2cc(C(C)(C)C)nn2Cc2ccccc2)cc1 do in these assays?
SARS PLpro yeast: -3%; Pf growth 96h: inconclusive; Sm TGR inh: 45µM*; Pf growth 48h: inconclusive

Results for CCc1cc(C(=O)NCc2ccccc2)no1 ?
Sm TGR inh: -1%

How did COc1cccc(C(=O)Nc2ccc(NC(C)=O)cc2)c1 do in these assays?
SARS PLpro yeast: 3%; Pf growth 96h: 58%; Sm TGR inh: 2%

Results for CCCCn1c(O)c(/C=C/C=C/C=Nc2ccccc2)sc1=S ?
SARS PLpro yeast: -5%; Pf growth 96h: inconclusive; Sm TGR inh: 20µM*; Pf growth 48h: inconclusive

Results for O=C(COC(=O)COc1ccccc1F)NCCc1ccc(F)cc1 ?
SARS PLpro yeast: 1%; Pf growth 96h: -3%; Sm TGR inh: -1%; Pf growth 48h: -19%

How did O=C(NNC(=O)C1CCCCC1)c1cnccn1 do in these assays?
SARS PLpro yeast: -5%; Pf growth 96h: 26%; Sm TGR inh: 9%; Pf growth 48h: -4%

What do the screens show for `O=C(O)c1nn(-c2ccccc2-c2n[nH]c(=O)[nH]c2=O)c(=O)[nH]c1=O`?
SARS PLpro yeast: 3%; Pf growth 96h: -4%; Sm TGR inh: 11µM*; Pf growth 48h: 30%

How did CCc1cc2c(=O)oc(-c3ccc(F)cc3)nc2s1 do in these assays?
SARS PLpro yeast: -2%; Pf growth 96h: 12%; Sm TGR inh: -20%; Pf growth 48h: 22%

Results for COc1ccc(-n2c(COc3ccccc3)nnc2SCc2ccc(C#N)cc2)cc1 ?
SARS PLpro yeast: -5%; Pf growth 96h: inconclusive; Sm TGR inh: inconclusive; Pf growth 48h: 12µM*

What do the screens show for `COc1cccc(CN2CCC(Oc3ccc(C(=O)N4CCCCC4)cc3)CC2)c1O`?
SARS PLpro yeast: -2%; Pf growth 96h: -6%; Sm TGR inh: -18%; Pf growth 48h: inconclusive

Results for O=C(NCc1cccnc1)c1ccccc1NS(=O)(=O)c1ccc(F)cc1F ?
SARS PLpro yeast: -1%; Pf growth 96h: 4%; Sm TGR inh: 40µM*; Pf growth 48h: -3%

How did Cc1c(C(=O)N(C)C)sc2c1c(=O)n(-c1ccccc1C(F)(F)F)c(=O)n2Cc1ccccc1C#N do in these assays?
Sm TGR inh: -2%

Results for O=C(NCCS(=O)(=O)N1CCC2(CC1)OCCO2)c1ccc(F)cc1 ?
SARS PLpro yeast: 1%; Pf growth 96h: 40%; Sm TGR inh: -20%; Pf growth 48h: -2%

How did OCC[C@H]1C[C@H](O)[C@@H](O)[C@@]2(CCCc3ccccc3O2)O1 do in these assays?
SARS PLpro yeast: -16%; Pf growth 96h: 46%; Sm TGR inh: -20%; Pf growth 48h: 17%

How did O=C(COC(=O)CSc1ccc([N+](=O)[O-])cc1)NCCC1=CCCCC1 do in these assays?
SARS PLpro yeast: -5%; Pf growth 96h: -3%; Sm TGR inh: -11%; Pf growth 48h: -24%

What do the screens show for `Cc1nn(C)cc1C(=O)Nc1cc(Oc2ccc(Cl)cc2)cc([N+](=O)[O-])c1`?
SARS PLpro yeast: -4%; Sm TGR inh: -18%; Pf growth 48h: inconclusive
